The text below walks through data of paper PMC7862700, “An all-to-all approach to the identification of sequence-specific readers for epigenetic DNA modifications on cytosine”.

Test in all cases: DAPPL (digital affinity profiling via proximity ligation, sequencing); 10 mM Tris-HCl pH 7.5, 50 mM NaCl, 1 mM DTT, 4% glycerol, room temperature, 30 min; GST-TFs on glutathione beads, 16-mer random dsDNA library, 0.1% formaldehyde crosslink after washing; high values mean tight binding
For one experiment, the target named is T1, FEV (Homo sapiens, UniProt Q99581 1-238).
T1 sequence: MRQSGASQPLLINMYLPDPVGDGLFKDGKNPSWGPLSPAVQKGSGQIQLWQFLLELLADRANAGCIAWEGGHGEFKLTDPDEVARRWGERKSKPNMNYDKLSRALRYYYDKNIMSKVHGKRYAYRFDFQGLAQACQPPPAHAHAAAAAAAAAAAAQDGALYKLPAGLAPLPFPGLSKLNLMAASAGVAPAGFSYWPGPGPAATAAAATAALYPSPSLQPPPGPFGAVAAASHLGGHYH
To be noted: protein: recombinant; tags: N-terminal GST; dsDNA, one strand shown. Put shortly:
(§1)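 Human transcription factors fused to GST were expressed in yeast, captured on glutathione beads, given DNA barcodes and pooled with a GST-only negative control. Pools were incubated with 200 nmole of a 16-mer random double-stranded DNA library in Tris/NaCl/DTT/glycerol buffer at room temperature for 30 min. They were then washed, crosslinked with 0.1% formaldehyde, proximity-ligated (BsaI/T4 ligase, 1 h, 37 °C), PCR-amplified and sequenced on an Illumina NextSeq500. Binding signal is each 6-mer's read frequency for a factor divided by its frequency for the GST control.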

Another experiment addresses ETV5 (Homo sapiens, UniProt P41161 1-510). The conditions noted are these: protein: recombinant; tags: N-terminal GST; dsDNA, one strand shown. The method, boiled down: as §1
A further experiment deals with HSF1 (Homo sapiens, UniProt Q00613 1-529). To be noted: protein: recombinant; tags: N-terminal GST; chain copies: 3; dsDNA, one strand shown. Put shortly: as §1
HSF1, sequence (Q00613 whole entry): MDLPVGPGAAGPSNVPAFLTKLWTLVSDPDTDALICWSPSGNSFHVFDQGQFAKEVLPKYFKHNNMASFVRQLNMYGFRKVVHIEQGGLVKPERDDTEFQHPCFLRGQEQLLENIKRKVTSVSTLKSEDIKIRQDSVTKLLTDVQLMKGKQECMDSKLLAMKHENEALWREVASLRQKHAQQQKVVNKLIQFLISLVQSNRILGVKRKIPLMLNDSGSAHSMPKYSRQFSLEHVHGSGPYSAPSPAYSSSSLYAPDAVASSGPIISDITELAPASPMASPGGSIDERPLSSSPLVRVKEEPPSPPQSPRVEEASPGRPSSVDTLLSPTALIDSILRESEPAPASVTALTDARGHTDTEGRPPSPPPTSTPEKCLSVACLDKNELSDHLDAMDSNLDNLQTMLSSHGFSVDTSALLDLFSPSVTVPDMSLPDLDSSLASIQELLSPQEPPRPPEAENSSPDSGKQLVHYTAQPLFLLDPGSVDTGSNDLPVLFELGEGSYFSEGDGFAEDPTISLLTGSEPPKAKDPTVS
The next experiment deals with T2, SPIC (Homo sapiens, UniProt Q8N5J4 1-248).
T2 sequence: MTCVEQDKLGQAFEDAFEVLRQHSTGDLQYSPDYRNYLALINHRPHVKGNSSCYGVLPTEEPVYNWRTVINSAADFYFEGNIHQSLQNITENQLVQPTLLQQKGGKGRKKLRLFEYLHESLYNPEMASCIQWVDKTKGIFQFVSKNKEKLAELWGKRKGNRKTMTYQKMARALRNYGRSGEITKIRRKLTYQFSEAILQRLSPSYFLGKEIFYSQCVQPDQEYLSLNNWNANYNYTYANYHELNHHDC
To be noted: protein: recombinant; tags: N-terminal GST; dsDNA, one strand shown. The method, boiled down: as §1

For the next experiment, the target named is ELF4 (Homo sapiens, UniProt Q99607 1-663). The conditions noted are these: protein: recombinant; tags: N-terminal GST; dsDNA, one strand shown. Put shortly:
as §1

The target in the next experiment is T3, ELK4 (Homo sapiens, UniProt P28324-2 1-405).
T3 sequence: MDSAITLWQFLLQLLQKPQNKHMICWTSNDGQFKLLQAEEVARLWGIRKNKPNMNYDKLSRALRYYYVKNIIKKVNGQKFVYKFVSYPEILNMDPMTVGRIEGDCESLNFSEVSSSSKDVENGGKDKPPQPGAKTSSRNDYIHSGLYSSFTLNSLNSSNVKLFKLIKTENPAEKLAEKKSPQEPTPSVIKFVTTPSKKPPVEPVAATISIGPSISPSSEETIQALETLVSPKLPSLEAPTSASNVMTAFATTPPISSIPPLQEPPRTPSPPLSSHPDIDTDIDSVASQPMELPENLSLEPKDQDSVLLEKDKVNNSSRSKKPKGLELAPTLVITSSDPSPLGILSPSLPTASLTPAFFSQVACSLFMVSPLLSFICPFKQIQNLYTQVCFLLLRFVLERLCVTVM
To be noted: protein: recombinant; tags: N-terminal GST; dsDNA, one strand shown. Put shortly: as §1

The next experiment addresses T4, ETV2 (Homo sapiens, UniProt O00321 1-342).
T4 sequence: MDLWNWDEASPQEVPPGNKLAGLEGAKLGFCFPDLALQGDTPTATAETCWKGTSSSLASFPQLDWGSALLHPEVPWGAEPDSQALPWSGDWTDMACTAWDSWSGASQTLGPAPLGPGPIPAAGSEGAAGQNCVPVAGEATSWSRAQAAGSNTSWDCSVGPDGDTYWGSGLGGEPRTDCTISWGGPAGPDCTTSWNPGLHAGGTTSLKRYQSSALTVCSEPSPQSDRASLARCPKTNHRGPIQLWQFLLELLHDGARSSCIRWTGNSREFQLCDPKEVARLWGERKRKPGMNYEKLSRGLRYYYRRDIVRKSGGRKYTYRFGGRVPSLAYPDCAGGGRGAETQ
To be noted: protein: recombinant; tags: N-terminal GST; dsDNA, one strand shown. Put shortly:
as §1

A further experiment has as its target T5, ELF3 (Homo sapiens, UniProt P78545 1-371).
T5 sequence: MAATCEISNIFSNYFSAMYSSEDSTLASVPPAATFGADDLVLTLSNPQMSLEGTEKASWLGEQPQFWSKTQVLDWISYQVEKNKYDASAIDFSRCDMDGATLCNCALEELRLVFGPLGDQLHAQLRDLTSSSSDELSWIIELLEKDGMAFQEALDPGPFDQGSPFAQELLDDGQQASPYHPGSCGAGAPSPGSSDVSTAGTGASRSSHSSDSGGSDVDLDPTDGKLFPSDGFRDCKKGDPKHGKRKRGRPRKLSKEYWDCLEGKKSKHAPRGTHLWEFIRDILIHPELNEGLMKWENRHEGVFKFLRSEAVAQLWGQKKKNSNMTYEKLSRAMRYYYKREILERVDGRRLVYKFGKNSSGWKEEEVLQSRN
To be noted: protein: recombinant; tags: N-terminal GST; dsDNA, one strand shown. Put shortly: as §1

The next experiment deals with CRX (Homo sapiens, UniProt O43186 1-299). The conditions noted are these: protein: recombinant; tags: N-terminal GST; dsDNA, one strand shown. Put shortly:
as §1

For a further experiment, the target named is ETV1 (Homo sapiens, UniProt P50549 1-477). To be noted: protein: recombinant; tags: N-terminal GST; dsDNA, one strand shown. The method, boiled down: as §1
ETV1, sequence (P50549 whole entry): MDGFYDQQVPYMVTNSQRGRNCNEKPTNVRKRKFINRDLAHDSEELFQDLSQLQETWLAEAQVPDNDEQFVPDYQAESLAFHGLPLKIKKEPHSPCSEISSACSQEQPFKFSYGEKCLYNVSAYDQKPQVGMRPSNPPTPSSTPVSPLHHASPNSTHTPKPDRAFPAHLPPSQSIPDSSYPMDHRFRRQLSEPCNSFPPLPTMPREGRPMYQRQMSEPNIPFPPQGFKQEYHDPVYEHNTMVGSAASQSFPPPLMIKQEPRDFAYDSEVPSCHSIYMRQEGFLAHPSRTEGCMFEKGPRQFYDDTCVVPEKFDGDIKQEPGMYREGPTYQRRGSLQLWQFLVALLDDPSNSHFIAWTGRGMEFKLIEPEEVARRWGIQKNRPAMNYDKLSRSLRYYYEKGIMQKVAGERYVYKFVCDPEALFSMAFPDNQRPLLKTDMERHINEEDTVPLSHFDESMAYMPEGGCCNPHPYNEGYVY
Another experiment concerns the target T6, ERF (Homo sapiens, UniProt P50548 1-548).
T6 sequence: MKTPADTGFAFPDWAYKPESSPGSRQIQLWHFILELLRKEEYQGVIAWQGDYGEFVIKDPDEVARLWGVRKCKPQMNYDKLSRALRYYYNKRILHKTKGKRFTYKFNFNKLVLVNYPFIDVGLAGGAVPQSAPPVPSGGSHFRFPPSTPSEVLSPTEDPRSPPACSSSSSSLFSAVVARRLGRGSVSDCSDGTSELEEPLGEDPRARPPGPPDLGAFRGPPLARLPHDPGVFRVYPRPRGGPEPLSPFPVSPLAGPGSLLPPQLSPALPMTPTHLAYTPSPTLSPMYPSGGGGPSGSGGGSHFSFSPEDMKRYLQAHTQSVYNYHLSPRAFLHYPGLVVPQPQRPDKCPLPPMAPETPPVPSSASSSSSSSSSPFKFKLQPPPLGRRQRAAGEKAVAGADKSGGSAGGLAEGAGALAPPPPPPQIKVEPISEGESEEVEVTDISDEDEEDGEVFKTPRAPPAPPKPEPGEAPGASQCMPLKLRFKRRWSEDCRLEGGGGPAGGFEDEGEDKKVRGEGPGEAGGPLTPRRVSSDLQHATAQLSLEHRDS
The conditions noted are these: protein: recombinant; tags: N-terminal GST; dsDNA, one strand shown. Put shortly:
as §1

Another experiment has as its target T7, ETV3L (Homo sapiens, UniProt Q6ZN32 1-361).
T7 sequence: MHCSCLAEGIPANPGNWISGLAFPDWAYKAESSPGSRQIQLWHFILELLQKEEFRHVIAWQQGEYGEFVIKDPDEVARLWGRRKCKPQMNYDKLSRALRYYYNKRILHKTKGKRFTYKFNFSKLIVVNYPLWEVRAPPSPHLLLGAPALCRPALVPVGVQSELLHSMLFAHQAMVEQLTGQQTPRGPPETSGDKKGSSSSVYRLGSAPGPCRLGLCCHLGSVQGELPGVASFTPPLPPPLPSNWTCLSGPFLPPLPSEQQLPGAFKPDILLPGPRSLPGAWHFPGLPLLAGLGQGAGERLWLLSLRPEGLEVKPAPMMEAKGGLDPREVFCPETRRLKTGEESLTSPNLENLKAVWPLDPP
The conditions noted are these: protein: recombinant; tags: N-terminal GST; dsDNA, one strand shown. The method, boiled down: as §1

The target of the next experiment is T8, ETS2 (Homo sapiens, UniProt P15036 1-469).
T8 sequence: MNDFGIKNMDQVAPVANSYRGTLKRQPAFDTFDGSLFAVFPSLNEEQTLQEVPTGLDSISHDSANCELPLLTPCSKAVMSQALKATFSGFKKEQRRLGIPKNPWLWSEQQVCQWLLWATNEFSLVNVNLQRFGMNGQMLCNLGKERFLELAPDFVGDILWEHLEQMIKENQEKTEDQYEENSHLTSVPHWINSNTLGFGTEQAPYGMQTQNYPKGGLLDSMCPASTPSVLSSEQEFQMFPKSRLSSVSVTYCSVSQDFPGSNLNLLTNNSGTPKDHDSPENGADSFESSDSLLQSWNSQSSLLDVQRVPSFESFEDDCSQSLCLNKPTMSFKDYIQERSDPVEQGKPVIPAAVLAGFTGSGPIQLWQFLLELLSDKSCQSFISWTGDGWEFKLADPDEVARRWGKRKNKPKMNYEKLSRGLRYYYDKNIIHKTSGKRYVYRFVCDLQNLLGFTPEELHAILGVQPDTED
To be noted: protein: recombinant; tags: N-terminal GST; dsDNA, one strand shown. The method, boiled down: as §1

The target of another experiment is T9, SPDEF (Homo sapiens, UniProt O95238 1-335).
T9 sequence: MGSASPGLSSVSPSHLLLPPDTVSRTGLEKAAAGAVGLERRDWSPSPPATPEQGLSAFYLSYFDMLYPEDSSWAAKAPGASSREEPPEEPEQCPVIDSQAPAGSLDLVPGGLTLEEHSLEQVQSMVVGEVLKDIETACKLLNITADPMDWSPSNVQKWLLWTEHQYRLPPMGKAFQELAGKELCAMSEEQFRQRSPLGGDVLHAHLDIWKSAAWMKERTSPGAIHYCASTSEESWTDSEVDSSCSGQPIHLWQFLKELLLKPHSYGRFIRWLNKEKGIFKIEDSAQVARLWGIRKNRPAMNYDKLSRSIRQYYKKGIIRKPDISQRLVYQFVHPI
The conditions noted are these: protein: recombinant; tags: N-terminal GST; dsDNA, one strand shown. The method, boiled down: as §1

In a further experiment the target is T10, ETV7 (Homo sapiens, UniProt Q9Y603 1-341).
T10 sequence: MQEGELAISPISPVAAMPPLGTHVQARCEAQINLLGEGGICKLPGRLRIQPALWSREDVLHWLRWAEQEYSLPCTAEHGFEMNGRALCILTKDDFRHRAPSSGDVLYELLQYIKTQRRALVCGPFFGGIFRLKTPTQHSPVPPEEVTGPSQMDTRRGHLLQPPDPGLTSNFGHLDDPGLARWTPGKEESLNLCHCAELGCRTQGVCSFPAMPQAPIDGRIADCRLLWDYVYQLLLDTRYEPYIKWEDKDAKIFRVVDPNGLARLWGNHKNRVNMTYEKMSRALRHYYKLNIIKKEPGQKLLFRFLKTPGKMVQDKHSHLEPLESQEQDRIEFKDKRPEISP
To be noted: protein: recombinant; tags: N-terminal GST; dsDNA, one strand shown. The method, boiled down:
as §1

The next experiment concerns the target T11, ELF5 (Homo sapiens, UniProt Q9UKW6-2 1-255).
T11 sequence: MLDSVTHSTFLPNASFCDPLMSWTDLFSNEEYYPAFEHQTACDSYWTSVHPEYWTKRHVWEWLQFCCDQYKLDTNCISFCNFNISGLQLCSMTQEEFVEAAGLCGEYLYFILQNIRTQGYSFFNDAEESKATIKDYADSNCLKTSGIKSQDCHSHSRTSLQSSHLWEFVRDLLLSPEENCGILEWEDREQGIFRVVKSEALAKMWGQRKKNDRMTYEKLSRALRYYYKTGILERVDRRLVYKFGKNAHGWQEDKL
To be noted: protein: recombinant; tags: N-terminal GST; dsDNA, one strand shown. The method, boiled down: as §1

Another experiment concerns the target T12, ETV3 (Homo sapiens, UniProt P41162-2 1-143).
T12 sequence: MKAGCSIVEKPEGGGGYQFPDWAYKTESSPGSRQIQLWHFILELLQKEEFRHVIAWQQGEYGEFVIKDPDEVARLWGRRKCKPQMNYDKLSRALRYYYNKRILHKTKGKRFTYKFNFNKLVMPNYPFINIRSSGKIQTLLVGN
To be noted: protein: recombinant; tags: N-terminal GST; dsDNA, one strand shown. Put shortly:
as §1

The target of another experiment is ETV6 (Homo sapiens, UniProt P41212 1-452). To be noted: protein: recombinant; tags: N-terminal GST; dsDNA, one strand shown. Put shortly:
as §1

CRX, sequence (O43186 whole entry): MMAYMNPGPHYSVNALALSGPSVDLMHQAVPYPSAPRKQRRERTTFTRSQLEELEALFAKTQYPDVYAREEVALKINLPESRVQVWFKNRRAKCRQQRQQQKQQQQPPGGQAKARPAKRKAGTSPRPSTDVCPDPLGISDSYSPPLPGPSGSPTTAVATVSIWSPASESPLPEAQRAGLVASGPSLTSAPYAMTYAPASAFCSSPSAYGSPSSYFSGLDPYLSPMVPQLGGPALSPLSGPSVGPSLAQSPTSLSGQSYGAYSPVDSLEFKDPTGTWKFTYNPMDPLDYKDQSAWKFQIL
ETV5, sequence (P41161 whole entry): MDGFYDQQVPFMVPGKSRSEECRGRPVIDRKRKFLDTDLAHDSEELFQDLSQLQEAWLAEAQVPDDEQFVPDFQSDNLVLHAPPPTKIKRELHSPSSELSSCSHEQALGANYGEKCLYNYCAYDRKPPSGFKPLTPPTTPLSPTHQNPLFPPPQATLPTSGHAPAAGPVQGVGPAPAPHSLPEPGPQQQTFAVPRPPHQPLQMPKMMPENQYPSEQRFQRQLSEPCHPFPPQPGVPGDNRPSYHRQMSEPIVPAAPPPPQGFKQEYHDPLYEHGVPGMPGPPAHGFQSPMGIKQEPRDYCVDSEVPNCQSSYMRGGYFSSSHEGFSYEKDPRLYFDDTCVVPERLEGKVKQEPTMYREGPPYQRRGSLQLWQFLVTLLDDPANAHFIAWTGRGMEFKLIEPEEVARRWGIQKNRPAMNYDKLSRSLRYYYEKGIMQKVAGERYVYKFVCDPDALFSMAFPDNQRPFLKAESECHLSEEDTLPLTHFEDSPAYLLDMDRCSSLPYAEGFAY
ELF4, sequence (Q99607 whole entry): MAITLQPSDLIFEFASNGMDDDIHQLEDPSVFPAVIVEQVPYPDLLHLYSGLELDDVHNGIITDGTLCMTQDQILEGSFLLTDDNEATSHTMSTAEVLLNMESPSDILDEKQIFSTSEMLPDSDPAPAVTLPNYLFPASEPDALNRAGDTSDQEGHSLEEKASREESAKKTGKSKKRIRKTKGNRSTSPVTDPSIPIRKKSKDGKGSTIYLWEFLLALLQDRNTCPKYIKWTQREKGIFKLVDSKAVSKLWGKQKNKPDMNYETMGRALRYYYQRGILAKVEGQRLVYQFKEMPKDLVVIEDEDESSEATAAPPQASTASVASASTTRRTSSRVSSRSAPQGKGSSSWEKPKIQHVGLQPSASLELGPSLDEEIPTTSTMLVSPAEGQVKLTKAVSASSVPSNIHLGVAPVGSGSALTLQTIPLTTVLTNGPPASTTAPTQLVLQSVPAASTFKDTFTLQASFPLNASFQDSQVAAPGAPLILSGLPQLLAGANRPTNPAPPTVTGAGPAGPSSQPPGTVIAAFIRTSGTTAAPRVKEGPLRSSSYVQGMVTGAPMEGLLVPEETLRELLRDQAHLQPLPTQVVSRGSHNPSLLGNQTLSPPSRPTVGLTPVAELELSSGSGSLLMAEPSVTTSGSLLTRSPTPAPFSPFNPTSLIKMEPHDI
ETV6, sequence (P41212 whole entry): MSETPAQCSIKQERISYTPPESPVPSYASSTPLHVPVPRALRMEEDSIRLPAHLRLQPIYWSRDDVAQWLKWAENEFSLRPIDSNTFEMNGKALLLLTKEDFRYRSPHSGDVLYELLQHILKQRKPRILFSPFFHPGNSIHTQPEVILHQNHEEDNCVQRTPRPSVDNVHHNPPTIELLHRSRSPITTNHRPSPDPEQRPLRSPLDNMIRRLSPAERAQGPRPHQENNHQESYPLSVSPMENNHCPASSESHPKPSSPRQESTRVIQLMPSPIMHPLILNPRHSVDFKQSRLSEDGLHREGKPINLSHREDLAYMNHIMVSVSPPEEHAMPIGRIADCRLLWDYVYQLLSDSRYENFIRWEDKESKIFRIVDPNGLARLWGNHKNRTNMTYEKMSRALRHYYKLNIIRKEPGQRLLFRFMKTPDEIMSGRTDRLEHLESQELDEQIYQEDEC

For TTATAT, the binding signal with FEV was 1.33 fold enrichment (6-mer frequency, TF over GST control); with ETV5, 1.26 fold enrichment (6-mer frequency, TF over GST control); with HSF1, 1.76 fold enrichment (6-mer frequency, TF over GST control); with SPIC it was 1.44 fold enrichment (6-mer frequency, TF over GST control); with ELF4, 1.34 fold enrichment (6-mer frequency, TF over GST control); in the experiment with ELK4, 1.45 fold enrichment (6-mer frequency, TF over GST control). Besides, the binding signal with ETV2 is 1.46 fold enrichment (6-mer frequency, TF over GST control); with ELF3, 1.44 fold enrichment (6-mer frequency, TF over GST control); with CRX, 2.47 fold enrichment (6-mer frequency, TF over GST control); with ETV1 it was 1.34 fold enrichment (6-mer frequency, TF over GST control); with ERF it was 1.23 fold enrichment (6-mer frequency, TF over GST control); with ETV3L it was 1.37 fold enrichment (6-mer frequency, TF over GST control). In addition, the binding signal in the experiment with ETS2 is 1.39 fold enrichment (6-mer frequency, TF over GST control); with SPDEF, 1.4 fold enrichment (6-mer frequency, TF over GST control); with ETV7 it was 1.38 fold enrichment (6-mer frequency, TF over GST control); in the experiment with ELF5 it was 1.28 fold enrichment (6-mer frequency, TF over GST control); with ETV3, 1.44 fold enrichment (6-mer frequency, TF over GST control); in the experiment with ETV6 it was 1.36 fold enrichment (6-mer frequency, TF over GST control).
